Holding throughout (assay): lowest phenotypically active concentration; higher = less potent
Holding throughout (details): treatment time: 24 h

The subject of one assay is HepG2-CANX-COX4. In outline:
(§1)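 Four wells per concentration (0.3, 1, 3 or 9 µM) were treated for 24 h in each of fifteen gene-edited reporter lines from A549, HepG2 and WPMY1 cells, then imaged live. After normalising live-cell features to solvent control wells, deviation was defined as ≥3 of 4 wells lying past the 95th percentile of control Euclidean distances. Reproducibility was defined as a median replicate Pearson correlation above the 95th percentile of non-replicates. Both had to hold for phenotypic activity.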

For another assay, the system named is HepG2-GM130-SQSTM1. In outline:
as §1

A further assay has as its system HepG2-TP53BP1-CLTA. A digest of the protocol:
as §1

A further assay has as its system HepG2-TUBA1B-RELA. A digest of the protocol:
as §1

The next assay has as its system WPMY1-ACTB-RAB5A. A digest of the protocol:
as §1

For the next assay, the system named is WPMY1-GM130-SQSTM1. A digest of the protocol: as §1
A further assay deals with WPMY1-TP53BP1-CLTA. A digest of the protocol:
as §1

A further assay concerns WPMY1-TUBA1B-RELA. In outline:
as §1

Counter-ions that a name gives are not always drawn.

`CC(=O)O[C@@H]1C[C@H]2C(C)(C)C(=O)C=C[C@]2(C)[C@H]2CC[C@@]3(C)[C@H](c4ccoc4)OC(=O)[C@H]4O[C@]43[C@@]21C` [gedunin]: the “lowest phenotypically active concentration” value with HepG2-CANX-COX4 stood at 1 µM; in the assay with HepG2-GM130-SQSTM1, 9 µM; in the assay with HepG2-TP53BP1-CLTA, 3 µM; with HepG2-TUBA1B-RELA it was 9 µM; in the assay with WPMY1-ACTB-RAB5A it was 3 µM; with WPMY1-GM130-SQSTM1, 9 µM.
In the case of `CC(=O)Nc1ccc(NC(=S)NC(=O)c2ccc(C(C)(C)C)cc2)cc1` [Tenovin-1], the “lowest phenotypically active concentration” value was 3 µM with HepG2-CANX-COX4; 9 µM in the assay with HepG2-TP53BP1-CLTA; 3 µM in the assay on HepG2-TUBA1B-RELA; no more than 0.3 µM with WPMY1-ACTB-RAB5A; 1 µM in the assay on WPMY1-GM130-SQSTM1; 1 µM in the assay on WPMY1-TP53BP1-CLTA. Also, the “lowest phenotypically active concentration” value in the assay on WPMY1-TUBA1B-RELA was found to be 1 µM.
With `CC(CN(C)C)CN1c2ccccc2CCc2ccccc21` (centres undefined) [trimipramine], the “lowest phenotypically active concentration” value with HepG2-TUBA1B-RELA, in the assay with WPMY1-ACTB-RAB5A and in the assay on WPMY1-GM130-SQSTM1 was 9 µM each time.
Regarding `Cc1cc2nc(NCCCO)n(CC(=O)c3cc(C(C)(C)C)c(O)c(C(C)(C)C)c3)c2cc1C`, in the assay on HepG2-TUBA1B-RELA, the “lowest phenotypically active concentration” value was 9 µM.
Consider `CCCCCCCCCCCCC/C=C/[C@@H](O)[C@H](CO)N(C)C` [N,N-Dimethylsphingosine], for which the “lowest phenotypically active concentration” value was determined as 3 µM with HepG2-CANX-COX4; 9 µM in the assay with HepG2-GM130-SQSTM1; 3 µM with HepG2-TP53BP1-CLTA; 9 µM in the assay with HepG2-TUBA1B-RELA; 3 µM with WPMY1-ACTB-RAB5A; 3 µM in the assay with WPMY1-GM130-SQSTM1. The “lowest phenotypically active concentration” value with WPMY1-TP53BP1-CLTA stood at 9 µM; in the assay with WPMY1-TUBA1B-RELA, 3 µM.
With `O=C(CCCN1CCC(O)(c2ccc(Cl)cc2)CC1)c1ccc(F)cc1` [haloperidol], the “lowest phenotypically active concentration” value in the assay with HepG2-GM130-SQSTM1, in the assay on HepG2-TP53BP1-CLTA, with HepG2-TUBA1B-RELA and with WPMY1-GM130-SQSTM1 was 9 µM in each case.
With `CCSc1ccc2c(c1)N(CCCN1CCN(C)CC1)c1ccccc1S2` [thiethylperazine], the “lowest phenotypically active concentration” value with HepG2-GM130-SQSTM1, in the assay with HepG2-TUBA1B-RELA, in the assay with WPMY1-ACTB-RAB5A, in the assay on WPMY1-GM130-SQSTM1, in the assay with WPMY1-TP53BP1-CLTA and in the assay with WPMY1-TUBA1B-RELA was 9 µM throughout.
For `CN1CCN(c2ccc(-c3cccc(CN4CCOCC4)c3)cc2NC(=O)c2c[nH]c(=O)cc2C(F)(F)F)CC1`, the “lowest phenotypically active concentration” value in the assay on HepG2-GM130-SQSTM1, in the assay with HepG2-TP53BP1-CLTA, in the assay with HepG2-TUBA1B-RELA, in the assay on WPMY1-GM130-SQSTM1, in the assay on WPMY1-TP53BP1-CLTA and with WPMY1-TUBA1B-RELA was 9 µM in each case.
Turning to `Cc1cc(CS(=O)(=O)c2ccccc2)cc(OCc2ccc(CN3CCC[C@@H]3CO)cc2)c1` [PF 543 hydrochloride], the “lowest phenotypically active concentration” value with HepG2-GM130-SQSTM1, in the assay with HepG2-TP53BP1-CLTA and in the assay with WPMY1-ACTB-RAB5A was 9 µM in each case.
For `COc1cc(NC(=O)c2cccc(-n3cc(NC(=O)Nc4cccc(C)c4)cn3)c2)cc(OC)c1OC`, the “lowest phenotypically active concentration” value in the assay with WPMY1-GM130-SQSTM1 and with WPMY1-TUBA1B-RELA was 9 µM each time.
Regarding `CCN(CCO)CCCC(C)Nc1ccnc2cc(Cl)ccc12` (centres undefined) [hydroxychloroquine], the “lowest phenotypically active concentration” value with HepG2-GM130-SQSTM1, with HepG2-TUBA1B-RELA, in the assay with WPMY1-ACTB-RAB5A, in the assay on WPMY1-GM130-SQSTM1 and in the assay on WPMY1-TUBA1B-RELA was 9 µM throughout.
On to `Fc1ccc([C@@H]2CCNC[C@H]2COc2ccc3c(c2)OCO3)cc1` [paroxetine], for which the “lowest phenotypically active concentration” value in the assay on HepG2-GM130-SQSTM1 worked out at 9 µM; in the assay with HepG2-TP53BP1-CLTA, 9 µM; with HepG2-TUBA1B-RELA, 3 µM; in the assay with WPMY1-ACTB-RAB5A, 9 µM; with WPMY1-GM130-SQSTM1, 9 µM; with WPMY1-TP53BP1-CLTA, 9 µM. For the same molecule, the “lowest phenotypically active concentration” value in the assay with WPMY1-TUBA1B-RELA is 9 µM.
Regarding `CN(C)CCCN1c2ccccc2CCc2ccc(Cl)cc21` [clomipramine], the “lowest phenotypically active concentration” value in the assay on HepG2-TP53BP1-CLTA, with HepG2-TUBA1B-RELA, in the assay on WPMY1-ACTB-RAB5A, in the assay on WPMY1-GM130-SQSTM1, with WPMY1-TP53BP1-CLTA and in the assay on WPMY1-TUBA1B-RELA was 9 µM throughout.

For the origin of these results see the supplement of paper PMC7411054.
